# According to PubChem BioAssay (NCI):
# Compounds without any hit were thinned out: in the full panel of roughly 83,000, 20% have a hit.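 Assay: single dose, 48 h. Readout: percent growth (0 = no net growth; negative = cell death). Active: <10.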 A number with no mark means an inactive call. The source made the active and inactive calls.
# Tested on: DU-145 prostate
# Assay: NCI-60 one-dose screen, 48 h (100 = growth as untreated, 0 = no growth, -100 = all killed)
# Conditions: 10 µM unless noted
row,Compound,growth
1,CCN(CC)CCOc1ccc(/C(=C(\C)c2ccc(F)c(OC)c2)c2ccc(Cl)cc2)cc1,41.3%
2,O[C@H]1CO[C@H]2[C@@H]1OC[C@@H]2Oc1ccc(Nc2ccnc(Nc3ccc(O[C@H]4CO[C@H]5[C@@H]4OC[C@@H]5O)c(Cl)c3)n2)cc1Cl,7.26% (active)
3,CC(=O)Nc1ccc(-c2cc3c(NCc4ccc(F)cc4)ncnc3s2)cc1,86.3%
4,C/C(Cc1ccc(Cl)cc1)=C(/c1ccc(Cl)cc1)c1ccc(OCCN(C)C)cc1,62.3%
5,C=C1C(=O)O[C@H]2[C@H]1CC/C(COC(=O)/C=C\C(=O)NCc1ccc(Cn3c(=O)sn(CCCC)c3=O)cc1)=C\CC[C@@]1(C)O[C@@H]21,-95.5% (active)
6,Cc1nc(Nc2cccc(NC(=O)Nc3ccc(Cl)cc3)c2)c2ccccc2n1,91.7%
7,COc1ccc(/C=C2\COc3ccc(O)c(O)c3C2=O)c(OC)c1,67.2%
8,CCN(CC)CCOc1ccc(/C(=C(\C)c2ccc(OC)c(F)c2)c2ccc(Cl)cc2)cc1,84%
9,C=C1C(=O)O[C@H]2[C@H]1CC/C(COC(=O)/C=C\C(=O)NCc1ccc(Cn3c(=O)sn(-c4ccc(C#N)cc4)c3=O)cc1)=C\CC[C@@]1(C)O[C@@H]21,-94.4% (active)
10,CN(C)CCN1C(=O)c2cccc3c(-c4ccc(-c5nc6c7ccccc7c7ccccc7c6[nH]5)cc4)ccc(c23)C1=O,102%
11,c1ccc([P+](CCCc2n(Cc3ccc4ccccc4c3)c3ccccc3[n+]2Cc2ccc3ccccc3c2)(c2ccccc2)c2ccccc2)cc1,82.1%
12,CCCCS(=O)(=O)Oc1ccc(-c2nc(C)c(C(=O)OCC)s2)cc1C=O,61.4%
13,CCCCN(Cc1ccc(C(=O)NO)cc1)C(=O)Nc1ccc(OCCCCCCCCCn2cc(CCCCC(=O)N[C@H](C(=O)N3C[C@H](O)C[C@H]3C(=O)NCc3ccc(-c4scnc4C)cc3)C(C)(C)C)nn2)cc1,50.8%
14,COc1ccc(/C(C)=C(\c2ccc(Cl)cc2)c2ccc(OCCN3CCCCCC3)cc2)cc1F,67.5%
15,C=C1C(=O)O[C@H]2[C@H]1CC/C(COC(=O)/C=C\C(=O)NCc1ccc(Cn3c(=O)sn(-c4ccc(Cl)cc4)c3=O)cc1)=C\CC[C@@]1(C)O[C@@H]21,-94.7% (active)
16,O[C@H]1CO[C@H]2[C@@H]1OC[C@@H]2Oc1ccc(Nc2nc(Nc3ccc(F)c(Cl)c3)ncc2F)cc1Cl,117%
17,O=C(CCc1nc(-c2cccc(Cl)c2)no1)Nc1ccccn1,109%
18,COc1ccc(Cn2cnc3cc(C(=O)Nc4cccc5ccccc45)ccc32)c(OC)c1,-7.09% [30 µM] (active)
19,Cc1nc(Nc2ccc(N)cc2)c2ccccc2n1,117%
20,COc1cccc(/C=C2\COc3ccc(O)cc3C2=O)c1OC,45.1%
21,CC(C)c1ccc(NC(=O)Cc2ccc(Nc3ncnc4cc(-c5cnn(CCN(C)C)c5)ccc34)cc2)cc1,-97.5% [30 µM] (active)
22,O=C1c2cccc3c(-c4ccc(-c5nc6c7ccccc7c7ccccc7c6[nH]5)cc4)ccc(c23)C(=O)N1CCN1CCNCC1,42.5%
23,O=C1/C(=C/c2ccc([N+](=O)[O-])cc2)COc2ccc(O)c(O)c21,-19.1% (active)
24,Cn1ccnc1C(=O)/C=C/c1ccc(C(=O)Nc2ccc(S(F)(F)(F)(F)F)cc2)cc1,15.6%
25,COc1ccc(OC)c(C(=O)Nc2cccc(-c3cc(=O)c4ccccc4o3)c2)c1,88.1%
26,C=C1C(=O)O[C@H]2[C@H]1CC/C(COC(=O)/C=C\C(=O)NCc1ccc(Cn3c(=O)sn(CCCI)c3=O)cc1)=C\CC[C@@]1(C)O[C@@H]21,-90.4% (active)
